# Source: PubChem BioAssay (EPA / NIEHS)
# Values joined by “and” are separate entries in the source; they are usually repeats but may differ in a detail not shown here. Equal values may be shown once. Active and inactive are the calls of the source. How the source made its calls: active means hit-call score of the fitted dose curve at least 0.9, where 1 is the maximum; inactive means score below 0.9.
# Read-out: CD69, CD69 (gene 969)
# Experiment: BSK_IMphg_CD69: BioMAP Diversity Plus: IMphg Assay for CD69 Biomarker Activity (AID 2284257)
# Settings: primary human endothelial cells with macrophages
# Method in brief: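 Readout is ELISA for CD69 in primary human venular endothelial cell/macrophage co-culture, taken at 24 h post-dosing. SRB staining of parallel cultures gauged overt cytotoxicity; signal increase versus DMSO defined activity.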
SMILES,outcome,AC50
FC(F)(F)C(F)(F)C(F)(F)CC1CO1 (stereo unspecified),inactive,–
OCC(F)(F)C(F)(F)C(F)(F)C(F)(F)C(F)(F)C(F)(F)C(F)(F)C(F)(F)CO,–,54.4 µM (active) and 42.6 µM (active)
FC(F)(F)C(F)(F)C(F)(F)C(F)(F)C(F)(F)C(F)(F)C(F)(F)CCI,inactive,–
NC(O)(C(F)(F)F)C(F)(F)F,inactive,–
OCCCCC(F)(F)C(F)(F)C(F)(F)C(F)(F)F,inactive,–
O=C(F)C1(F)C(F)(F)C(F)(F)C(F)(F)C(F)(F)C1(F)F,inactive,–
OC(O)C(F)(F)C(F)(F)F,inactive,–
CN(C(=O)C(F)(F)C(F)(F)C(F)(F)F)[Si](C)(C)C,inactive,–
OCCCC(F)(F)C(F)(F)C(F)(F)C(F)(F)C(F)(F)C(F)(F)C(F)(F)C(F)(F)F,–,40.1 µM (active) and 48.6 µM (active)
O=C(O)CCC(F)(F)C(F)(F)C(F)(F)F,inactive,–
NC(=O)C(F)(F)C(F)(F)C(F)(F)C(F)(F)C(N)=O,inactive,–
NC(=O)C(F)(F)C(F)(F)C(F)(F)F,inactive,–

# Read-out: Eotaxin 3, CCL26 (gene 10344)
# Experiment: BSK_BF4T_Eotaxin3: BioMAP Diversity Plus: BF4T Assay for Eotaxin 3 Biomarker Activity (AID 2284258)
# Settings: primary human bronchial epithelial cells with fibroblasts
# Method in brief: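 ELISA measurement of Eotaxin-3 after 24 h chemical exposure in a bronchial epithelial/dermal fibroblast co-culture, with DMSO as baseline. Parallel SRB staining (0.1% SRB after 10% TCA fixation, 560 nm) flagged overt cytotoxicity.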
SMILES,outcome,AC50
FC(F)(F)C(F)(F)C(F)(F)CC1CO1 (stereo unspecified),inactive,–
OCC(F)(F)C(F)(F)C(F)(F)C(F)(F)C(F)(F)C(F)(F)C(F)(F)C(F)(F)CO,–,15.3 µM (active) and 16.6 µM (active)
FC(F)(F)C(F)(F)C(F)(F)C(F)(F)C(F)(F)C(F)(F)C(F)(F)CCI,inactive,–
NC(O)(C(F)(F)F)C(F)(F)F,inactive,–
OCCCCC(F)(F)C(F)(F)C(F)(F)C(F)(F)F,inactive,–
O=C(F)C1(F)C(F)(F)C(F)(F)C(F)(F)C(F)(F)C1(F)F,inactive,–
OC(O)C(F)(F)C(F)(F)F,inactive,–
CN(C(=O)C(F)(F)C(F)(F)C(F)(F)F)[Si](C)(C)C,inactive,–
OCCCC(F)(F)C(F)(F)C(F)(F)C(F)(F)C(F)(F)C(F)(F)C(F)(F)C(F)(F)F,–,24.7 µM (active) and 24.9 µM (active)
O=C(O)CCC(F)(F)C(F)(F)C(F)(F)F,inactive,–
NC(=O)C(F)(F)C(F)(F)C(F)(F)C(F)(F)C(N)=O,inactive,–
NC(=O)C(F)(F)C(F)(F)C(F)(F)F,inactive,–

# Read-out: Intercellular Adhesion Molecule 1 (ICAM1), ICAM1 (gene 3383)
# Experiment: BSK_BF4T_ICAM1: BioMAP Diversity Plus: BF4T Assay for Intercellular Adhesion Molecule 1 (ICAM1) Biomarker Activity (AID 2284260)
# Settings: primary human bronchial epithelial cells with fibroblasts
# Method in brief: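 ICAM-1 levels measured by ELISA after 24 h chemical treatment of bronchial epithelial cell/dermal fibroblast co-cultures, read against DMSO baseline. Overt cytotoxicity checked in parallel cultures by sulforhodamine B staining.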
SMILES,outcome,AC50
FC(F)(F)C(F)(F)C(F)(F)CC1CO1 (stereo unspecified),inactive,–
OCC(F)(F)C(F)(F)C(F)(F)C(F)(F)C(F)(F)C(F)(F)C(F)(F)C(F)(F)CO,–,16.4 µM (active) and 12.2 µM (active)
FC(F)(F)C(F)(F)C(F)(F)C(F)(F)C(F)(F)C(F)(F)C(F)(F)CCI,inactive,–
NC(O)(C(F)(F)F)C(F)(F)F,inactive,–
OCCCCC(F)(F)C(F)(F)C(F)(F)C(F)(F)F,inactive,–
O=C(F)C1(F)C(F)(F)C(F)(F)C(F)(F)C(F)(F)C1(F)F,inactive,–
OC(O)C(F)(F)C(F)(F)F,inactive,–
CN(C(=O)C(F)(F)C(F)(F)C(F)(F)F)[Si](C)(C)C,inactive,–
OCCCC(F)(F)C(F)(F)C(F)(F)C(F)(F)C(F)(F)C(F)(F)C(F)(F)C(F)(F)F,–,23.2 µM (active) and 34.2 µM (active)
O=C(O)CCC(F)(F)C(F)(F)C(F)(F)F,inactive,–
NC(=O)C(F)(F)C(F)(F)C(F)(F)C(F)(F)C(N)=O,inactive,–
NC(=O)C(F)(F)C(F)(F)C(F)(F)F,inactive,–
